Assay outcomes from PubChem BioAssay.
AmpC inh no detg: blocks E. coli AmpC beta-lactamase in detergent-free assay. P00811. AmpC nitrocefin hydrolysis, absorbance 480 nm, 0.0001% Triton. Potency, µM (doses to about 57.1 µM), for inactives: at the top dose activity change, negative = inhibition, hits mostly inhibitors. hit rate 0.52% among 330,000;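 note: plate controls were no compound for no effect and no enzyme for full effect; nearly all actives have a fitted effect of over 20% in size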
Target sequence (P00811 whole entry, looked up): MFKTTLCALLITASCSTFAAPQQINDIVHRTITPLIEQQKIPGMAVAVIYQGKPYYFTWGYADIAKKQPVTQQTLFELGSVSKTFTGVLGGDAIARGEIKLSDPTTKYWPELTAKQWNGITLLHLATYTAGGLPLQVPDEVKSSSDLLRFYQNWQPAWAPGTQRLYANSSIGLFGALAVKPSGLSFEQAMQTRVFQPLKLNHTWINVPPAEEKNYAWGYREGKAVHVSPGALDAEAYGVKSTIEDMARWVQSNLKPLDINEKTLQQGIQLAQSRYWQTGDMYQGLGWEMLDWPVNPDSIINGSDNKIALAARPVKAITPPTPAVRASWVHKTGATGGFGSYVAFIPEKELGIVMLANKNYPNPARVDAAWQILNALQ
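AmpC (5.3 nM in the dispensed reagent) in 20 mM phosphate pH 7.0 with 0.01% (detergent screen) or 0.0001% Triton X-100 was preincubated with compounds for 15 min at room temperature. Nitrocefin was then added from an 800 uM solution, and hydrolysis was followed at 480 nm.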
Sm TGR block: inhibitors of Schistosoma mansoni thioredoxin glutathione reductase; purified TGR, DTNB reduction, TNB absorbance 405 nm; Q962Y6; hit rate 3% among 360,000; Potency, µM (top dose mostly 114 µM), for the others: at the top dose activity change, negative = inhibition, most hits filed as inhibitors; AID 485364; note: nearly all actives have a fitted effect of over 60% in size
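First, TGR (20 nM dispensed) and NADPH were mixed with compound. Second, a 15 min room-temperature incubation followed. Third, further NADPH and then DTNB were added to start the reaction. Finally, TNB absorbance was monitored kinetically.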
AmpC inh detg: inhibitors of E. coli AmpC beta-lactamase with detergent. hit rate 0.041% among 370,000. Potency, µM (highest dose often 114 µM), without a hit: at the highest dose activity change, negative = inhibition, hits mostly inhibitors. AmpC hydrolysis of nitrocefin, absorbance 480 nm, 0.01% Triton. P00811;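 note: 0% = no-compound wells and -100% = no-enzyme wells; nearly all actives have a fitted effect of over 25% in size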
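AmpC (5.3 nM in the dispensed reagent) in 20 mM phosphate pH 7.0 with 0.01% (detergent screen) or 0.0001% Triton X-100 was preincubated with compounds for 15 min at room temperature. Nitrocefin was then added from an 800 uM solution, and hydrolysis was followed at 480 nm.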
The depositor's hits bear a star; ? = inconclusive; nt = not tested or not shown; [ ] = another dose, or the depositor's remark. The list is not random: actives were taken first. Their share in the collection is about 3.3%. Calls come from the whole dose curve; as a rule, active = well fitted curve in the direction sought with a large enough effect; inconclusive = small, poorly fitted or top-dose-only effect, or another doubt; inactive = no such curve, though single readings can be large; an effect the other way counts as inactive or inconclusive. Unless noted, % is set by controls: 0 for no effect and ±100 for the full control effect; potency is the fitted concentration of half-maximal effect.

SMILES | AmpC inh no detg | Sm TGR block | AmpC inh detg
CCOC(=O)c1ccc(N2C(=O)c3n[nH]c(C)c3C2c2cccc(Br)c2)cc1 (configuration not stated) | nt | -10% | -2%
CCOc1ccc(CCNC(=O)c2ccc(S(=O)(=O)N3CCCC3)cc2)cc1OCC | 25% | 1% | -2%
COC(=O)c1c(NC(=O)CCS(=O)(=O)c2ccccc2)sc2c1CCN(C)C2 | -6% | ? | -15%
O=C(COc1ccc([N+](=O)[O-])cc1Cl)NCCN1C(=O)CSC1=O | -19% | nt | nt
COc1cc(CN2CCC(n3nccc3NC(=O)C3CC3)CC2)cc(OC)c1 | -7% | 3% | -8%
CCC1CCCCN1S(=O)(=O)c1ccc2c(c1)CCN2C(=O)C1CCC1 (configuration not stated) | 0% | -1% | ?
COc1ccc(NC(=S)N/N=C/c2ccc(F)cc2)cc1OC | -23% | 2% | 8%
CC(=O)C1=C(O)C(=O)N(CCN2CCOCC2)C1c1ccccc1 (configuration not stated) | -12% | 32µM* | -8%
CCCC1(c2ccccc2)NC(=O)N(CC(=O)Nc2ccccc2C(F)(F)F)C1=O (configuration not stated) | 2% | -9% | ?
CC(=O)c1ccc(-n2c(CCC(=O)O)ccc2-c2ccccc2)cc1 | -15% | 40µM* | -2%
COc1ccc(N2C(=O)CC(N(C)CCc3ccc(OC)c(OC)c3)C2=O)cc1 (configuration not stated) | 100% | -1% | -3%
O=C1CCCN1c1ccc(S(=O)(=O)NCc2ccc(F)cc2)cc1 | -13% | 7% | -1%
Fc1ccc(CSc2nncn2NC/C=C/c2ccccc2)cc1 | 7.1µM* | -3% | 0%
CCOC(=O)C1(CCOc2ccccc2)CCN(Cc2ccc(O)cc2)CC1 | 1% | 0% | -14%
CC(C)CN1C(=O)/C(=C/c2ccco2)NC1=S | -21% | 32µM* | ?
CCn1c(SCC(=O)N2CCCCC2C)nnc1-c1ccco1 (configuration not stated) | -10% | 45µM* | -3%
CC(C)COc1ccc(C(=O)N2CCC(c3nc4ccccc4s3)CC2)cc1 | nt | 0% | 8%
CCOc1ncccc1C(=O)NNC(=O)c1cccc(S(=O)(=O)Nc2ccc(OC)cc2)c1 | -48% | 4% | -4%
CCCOC(=O)C1C2C=CC3(CN(c4ccc(Cl)c(F)c4)C(=O)C13)O2 (configuration not stated) | 7.1µM* | 0% | 5%
C=CCn1c(C)nc2c(cnn2-c2ccccc2)c1=O | -3% | 11% | -7%
S=C1Cc2ccccc2N1 | -42% | -27% | 4%
C=CCn1c(=NC(=O)c2ccccc2[N+](=O)[O-])sc2cc(S(C)(=O)=O)ccc21 | -7% | -3% | -12%
CCNC(=S)N/N=C/c1cc(C)n(-c2ccc(Cl)cc2)c1C | 28µM* | -1% | 1%
CCOC(=O)C1CCN(C(=O)Cn2nc(CC)n3c(cc4occc43)c2=O)CC1 | nt | 3% | 24%
CC(NC(=O)CCc1nnc(-c2ccc(-c3ccccc3)cc2)o1)c1nc2ccccc2[nH]1 (configuration not stated) | 165% | ? | 2%
SMILES | AmpC inh no detg | Sm TGR block | AmpC inh detg
CCCn1c2ccccc2c2cnn(CC(=O)NC3CCN(Cc4ccccc4)CC3)c(=O)c21 | -5% | -6% | -13%
Cc1ccc(SCc2cc(=O)c3c(=O)n(-c4ccccc4)[nH]c3[nH]2)cc1 | -43% | -35% | -12%
COc1ccc(Cn2nnnc2C(c2cc3ccc(OC)cc3[nH]c2=O)N2CCCCCC2)cc1 (configuration not stated) | 34% | 18µM* | -18%
CCOC(=O)C(=CNc1ccc(Cl)cn1)C(=O)OCC | 21% | 5% | ?
COc1cc(/C=N/Nc2ccc(F)cc2F)cc(OC)c1O | -21% | 25µM* | -5%
CCOC(=O)CNC1CC(=O)N(c2ccc(Br)cc2)C1=O (configuration not stated) | -23% | 10µM* | 1%
CC1NC2(C(=O)N(Cc3ccccc3)c3ccccc32)C2C(=O)N(c3ccccc3)C(=O)C12 (configuration not stated) | 11µM* | -11% | ?
CCC(C)NC(=O)CS(=O)Cc1nc(-c2cccc(C)c2)oc1C (configuration not stated) | 45% | 25µM* | -6%
c1nc(N2CCCCCC2)c2[nH]cnc2n1 | nt | -2% | ?
O=C(CCS(=O)(=O)c1nc(-c2cccs2)cc(C(F)(F)F)n1)Nc1ccc(F)c(Cl)c1 | nt | -28% | ?
Cc1c(N=Cc2ccc(O)c(Br)c2)cccc1[N+](=O)[O-] | -16% | 1% | -4%
O=C(C1=C[C@@H](c2ccccc2)C[C@@H](OCCCCO)O1)N1CCOCC1 | 11% | 40µM* | 3%
O=C(O)CCc1ccc(-c2cccs2)n1CCC(=O)O | 0% | 7.1µM* | -1%
O=C(N/C(C(=O)N1CCOCC1)=C(\Sc1ncccn1)c1ccccc1)c1ccccc1 | 20% | 40µM* | -9%
NC(=S)Nn1c(CCC(=O)O)ccc1-c1ccccc1 | -11% | 2% | -11%
N[C@@H](Cc1cc(Br)c(O)c(Br)c1)C(=O)O | -26% | 25µM* | ?
O=C(/C=C/c1ccco1)N1CCC(Cc2ccccc2)CC1 | 1% | 20µM* | -2%
CC1=C([N+](=O)[O-])C(c2ccccc2Cl)NC(=O)N1C (configuration not stated) | -16% | 0% | -21%
CC(=O)[C@H]1[C@H]([C@H](O)[C@H](O)CO)O[C@](O)(C(=O)O)C[C@@H]1O | -9% | 13µM* | ?
Cc1ccc(CN2C(=O)CN(C3CCCCCC3)C(=O)C2c2ccc(F)cc2)cc1 (configuration not stated) | nt | 3% | -5%
O=C(NCc1ccco1)/C(=C/c1ccc(C(F)(F)F)cc1)c1nc2ccccc2[nH]1 | 18µM* | -28% | -4%
CCOC(=O)/C=C/[C@H]1CC2(CCO1)SCCCS2 | -1% | 0% | 0%
O=C(O)c1ccc(S(=O)(=O)c2ccccc2C(=O)O)c([N+](=O)[O-])c1 | -32% | 6% | 6%
CCOc1cc(CN2CCC(n3nccc3NC(=O)C3CC3)CC2)ccc1O | -7% | 40µM* | ?
COc1cc(C(=O)N2CCc3ccccc32)ccc1OCc1c(C)noc1C | 30% | -8% | -14%
SMILES | AmpC inh no detg | Sm TGR block | AmpC inh detg
CC(=O)c1cccc(S(=O)(=O)NCC(C)(C)N2CCOCC2)c1 | -9% | 40µM* | 0%
COc1cc(OC)c(OC)cc1CNc1cc(C)ccc1OC | 75% | 40µM* | ?
O=C(O)/C(=C\c1cccc(F)c1)c1ccc(S(=O)(=O)N2CCCC2)s1 | -14% | -11% | 1%
COCCCn1c(SCC(=O)NCc2ccco2)nc2sc3c(c2c1=O)CCC3 | -10% | 40µM* | 2%
CC(C)(Oc1ccc(-c2ccco2)cc1)C(=O)O | -46% | ? | -10%
CCOc1ccc(CNC(=O)Cn2ccc3cc(S(=O)(=O)N4CCCCC4)ccc32)cc1 | nt | 1% | 18%
OCC1OC(Oc2cccc3ccccc23)C(O)C(O)C1O (configuration not stated) | -12% | 9% | -3%
